MazEF act: increases E. coli MazEF RNase cleavage of RNA; P0AE70; FAM/BHQ RNA-DNA oligo cleavage fluorescence, 5 h; activation, % at 20 µM; 350,000 compounds, 0.32% hits; AID 504720; in the data active means activation above about 50%
PriA SSB inh: blocks PriA binding to SSB C-terminal tail; AID 1272365; inhibition, % at 33 µM; AlphaScreen SSBct-PriA binding, biotinylated peptide; 430,000 compounds, 0.6% hits; in the data active means inhibition mostly above about 37%, no sharp cut-off; inactive means mostly below about 20%;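 further: plate controls were negative control peptide for no effect and reference peptide for full effect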
BoNT-F LC inh: inhibitors of Botulinum neurotoxin F light chain protease; Multiplex microsphere protease cleavage assay, flow cytometry; 360,000 compounds, 0.22% hits; inhibition, % at 10 µM; AID 588497; in the data active means inhibition above about 35%, passing the limit was not always enough; inconclusive means no clear call, values can overlap the other calls; further: plate controls were buffer without enzyme for full effect and enzyme alone for no effect
BoNT-A LC inh2: inhibitors of Botulinum neurotoxin A light chain protease | multiplex microsphere protease substrate cleavage, flow cytometry | inhibition, % at 10 µM | 360,000 compounds, 0.17% hits | AID 588499; further: plate controls were buffer without enzyme for full effect and enzyme alone for no effect
Anthrax LF prot: inhibitors of Bacillus anthracis lethal factor protease | multiplex microsphere protease cleavage assay, LF | inhibition, % at 10 µM | 360,000 compounds, 0.12% hits | AID 588501; further: plate controls were buffer without enzyme for full effect and enzyme alone for no effect
Target sequence (P15917 whole entry, looked up): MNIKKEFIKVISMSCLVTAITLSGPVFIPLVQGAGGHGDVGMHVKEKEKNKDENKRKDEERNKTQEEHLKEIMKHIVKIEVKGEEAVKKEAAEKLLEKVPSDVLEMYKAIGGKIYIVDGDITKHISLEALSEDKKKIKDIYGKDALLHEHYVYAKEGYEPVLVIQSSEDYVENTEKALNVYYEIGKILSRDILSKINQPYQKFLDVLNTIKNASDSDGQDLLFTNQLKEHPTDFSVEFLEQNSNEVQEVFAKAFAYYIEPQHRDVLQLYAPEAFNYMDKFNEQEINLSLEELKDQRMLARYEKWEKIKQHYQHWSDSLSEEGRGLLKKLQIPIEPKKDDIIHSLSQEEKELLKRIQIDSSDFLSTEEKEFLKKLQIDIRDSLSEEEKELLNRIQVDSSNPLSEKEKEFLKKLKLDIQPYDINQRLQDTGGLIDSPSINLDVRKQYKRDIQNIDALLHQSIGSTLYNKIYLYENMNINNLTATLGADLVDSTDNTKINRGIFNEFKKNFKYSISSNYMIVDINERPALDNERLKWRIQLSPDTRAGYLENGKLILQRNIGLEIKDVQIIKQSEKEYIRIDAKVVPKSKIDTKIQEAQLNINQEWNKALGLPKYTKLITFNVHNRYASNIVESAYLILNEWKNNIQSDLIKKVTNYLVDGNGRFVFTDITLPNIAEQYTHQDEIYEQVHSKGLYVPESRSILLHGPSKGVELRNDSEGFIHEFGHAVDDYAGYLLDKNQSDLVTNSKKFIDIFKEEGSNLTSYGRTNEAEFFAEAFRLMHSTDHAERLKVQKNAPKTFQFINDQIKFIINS
Bead autofluor: counter-screen for toxin protease inhibitors: compound fluorescence; AID 624483; fluorescence intensity (no concentration beside the values); compound autofluorescence counterscreen, microsphere flow cytometry; active compounds read high; 360,000 compounds, 3.1% hits; in the data active means fluorescence intensity above about 16000; inconclusive means no clear call, values can overlap the other calls
Active calls of the source: *. Most compounds without a hit are left out; they make up all but 3.3% or so of the library. Unless noted, no stated cut-off is given here; in the data, active means inhibition above about 30%; inconclusive means no clear call, values can overlap the other calls; inactive means below that.

For O=S(=O)(Nc1ccc2c(c1)nc1n2CCOC1)c1ccc(Cl)cc1 the results were MazEF act 4, PriA SSB inh -2, BoNT-F LC inh 2, BoNT-A LC inh2 1, Anthrax LF prot 2 and Bead autofluor 22037*.
O=C(O)CSc1ncccc1C(=O)O was read as MazEF act 2, PriA SSB inh -5, BoNT-F LC inh -3, BoNT-A LC inh2 0, Anthrax LF prot -4 and Bead autofluor 2554.
COc1cccc(C(=O)NCc2nnc(SCC(=O)Nc3nccs3)n2-c2cccc(C)c2)c1 was read as MazEF act 7, PriA SSB inh -16, BoNT-F LC inh -6, BoNT-A LC inh2 -2, Anthrax LF prot 1 and Bead autofluor 16987*.
Cc1cc2cc(CNC(=O)Cc3ccccc3)ccc2n1C was read as PriA SSB inh 26.
Cn1nc(-c2ccc(F)cc2)cc1C(=O)O was read as PriA SSB inh -11.
For O=C(Cn1c(=O)oc2ccccc21)N(Cc1ccccc1)C1CCS(=O)(=O)C1 (centres undefined) the results were MazEF act 5, PriA SSB inh -7, BoNT-F LC inh inconclusive, BoNT-A LC inh2 -1, Anthrax LF prot -9 and Bead autofluor 4033.
For Cc1ccccc1CSCCNC(=O)CSCc1ccc([N+](=O)[O-])cc1 the results were MazEF act -4, PriA SSB inh -7, BoNT-F LC inh 0, BoNT-A LC inh2 inconclusive, Anthrax LF prot -3 and Bead autofluor 21363*.
For O=C(NN1C(=O)/C(=C\c2cccnc2)SC1=S)C(c1ccccc1)c1ccccc1 the results were MazEF act 5, PriA SSB inh -4, BoNT-F LC inh 3, BoNT-A LC inh2 1, Anthrax LF prot 2 and Bead autofluor 2033.
Screening CCN(CC)c1nc2ccccc2nc1-n1nc(C)cc1C returned MazEF act 0, PriA SSB inh -58, BoNT-F LC inh 0, BoNT-A LC inh2 inconclusive, Anthrax LF prot -2 and Bead autofluor 24280*.
For Cc1ccccc1NC(=S)NN=C1CC(C)(C)Oc2ccc(O)cc21 the results were PriA SSB inh 47*.
For O=[N+]([O-])c1cccc(/C=N/N2CCN(c3ccccn3)CC2)c1 the results were MazEF act -4, BoNT-F LC inh 1, BoNT-A LC inh2 -1, Anthrax LF prot 0 and Bead autofluor 2428.
Screening O=C(NC1CCCC1)c1csc2c1CCCC2 returned MazEF act -10, PriA SSB inh 2, BoNT-F LC inh 6, BoNT-A LC inh2 5, Anthrax LF prot -2 and Bead autofluor 19286*.
For O=C1C(c2ccccc2)=C(N2CC2)c2ccccc21 the results were MazEF act 8, PriA SSB inh 41*, BoNT-F LC inh -1, BoNT-A LC inh2 1, Anthrax LF prot -3 and Bead autofluor 2429.
COc1cc(OC)c(OC)cc1CNc1cc(C)ccc1OC was read as MazEF act 5, PriA SSB inh 16, BoNT-F LC inh -12, BoNT-A LC inh2 -2, Anthrax LF prot -5 and Bead autofluor 11305.
Cc1nnc(SCC(=O)N2CC(=O)Nc3ccccc32)n1-c1ccccc1 was read as MazEF act -7, PriA SSB inh -3, BoNT-F LC inh 14, BoNT-A LC inh2 1, Anthrax LF prot -1 and Bead autofluor 4050.
Cc1ccn(CC(=O)O)c(=O)c1 was read as MazEF act 4, PriA SSB inh -5, BoNT-F LC inh -1, BoNT-A LC inh2 inconclusive, Anthrax LF prot -3 and Bead autofluor 22082*.
`O=C(Nc1ccc2c(c1)C(=O)NC2=O)c1cccc(N2C(=O)CCC2=O)c1` gave PriA SSB inh 1.
Cn1c(=O)cc(OCCCC(=O)NCc2ccc3c(c2)OCO3)c2ccccc21 was read as MazEF act 9, PriA SSB inh 0, BoNT-F LC inh 0, BoNT-A LC inh2 0, Anthrax LF prot -3 and Bead autofluor 4549.
For Cc1nn(C)c(=O)c2nn(-c3ccccc3Cl)c(C)c12 the results were PriA SSB inh -12.
COC(=O)c1c(/N=C/N(C)C)sc2c1CCN(c1ncc(C(F)(F)F)cc1Cl)C2 was read as MazEF act 51*, BoNT-F LC inh -8, BoNT-A LC inh2 0, Anthrax LF prot -2 and Bead autofluor 3166.
`COc1ccc(-c2nc3oc4cc(OC)ccc4c(=O)c3c(=O)n2Cc2ccco2)cc1` gave MazEF act 2, PriA SSB inh -6, BoNT-F LC inh -1, BoNT-A LC inh2 0, Anthrax LF prot -1 and Bead autofluor 20811*.
For COc1ccc(-c2ccc(SCC(=O)N3CCOCC3)nn2)cc1OC the results were MazEF act -13, PriA SSB inh -19, BoNT-F LC inh 7, BoNT-A LC inh2 0, Anthrax LF prot 0 and Bead autofluor 11309.
For CCCN1CCc2c(sc3nc(SCC)n(-c4ccc(OC)cc4)c(=O)c23)C1 the results were MazEF act 6, PriA SSB inh -2, BoNT-F LC inh 11, BoNT-A LC inh2 40*, Anthrax LF prot 29 and Bead autofluor 4205.
`Cc1cc(C)cc(-n2ccnc2SCC(=O)Nc2ccc(F)cc2F)c1` gave PriA SSB inh 47*.
Screening O=C(O)CCc1ccc(O)c2ncccc12 returned PriA SSB inh 114*.
Screening Fc1ccc(-c2cc(C(F)(F)F)nc(-n3cncn3)n2)cc1 returned MazEF act 6, PriA SSB inh -20, BoNT-F LC inh -4, BoNT-A LC inh2 -3, Anthrax LF prot 0 and Bead autofluor 21601*.
For Cc1ccc(NC(=O)N2CCC(=O)N2)cc1 the results were MazEF act 1, PriA SSB inh -3, BoNT-F LC inh -5, BoNT-A LC inh2 -3, Anthrax LF prot -8 and Bead autofluor 23674*.
Screening COc1ccccc1N1CCN(C(=O)Oc2ccccc2)CC1 returned MazEF act 2, PriA SSB inh 0, BoNT-F LC inh -6, BoNT-A LC inh2 -1, Anthrax LF prot -4 and Bead autofluor 5329.
For CCOc1ccc(NC(=O)COC(=O)Cn2nc(C)c([N+](=O)[O-])c2C)cc1OCC the results were MazEF act -3, PriA SSB inh 6, BoNT-F LC inh -1, BoNT-A LC inh2 0, Anthrax LF prot 0 and Bead autofluor 3554.
`COC(=O)c1ccc(CSc2nc(C)cc(C(F)(F)F)n2)cc1` gave PriA SSB inh 38*.
Screening CCOC(=O)c1cccnc1SCC(=O)N(C)c1ccccc1 returned MazEF act 0, PriA SSB inh 9, BoNT-F LC inh 0, BoNT-A LC inh2 1, Anthrax LF prot 3 and Bead autofluor 22147*.
`COc1ccc(C)cc1NC(=O)NC1CCN(Cc2ccccc2)CC1` gave MazEF act 1, PriA SSB inh -14, BoNT-F LC inh -4, BoNT-A LC inh2 0, Anthrax LF prot 1 and Bead autofluor 11750.

Source: PubChem BioAssay (several laboratories)
